Reference: the supplement of paper PMC4466140

B1: unnamed (peptide)
chain: RPVPPPPPMRTTTEG

The binders below were run against AgAbp1 (assay: SPOT peptide array binding signal intensity (averaged, normalized) (arbitrary units (background-subtracted, floor 0; scale differs between SH3 domains)); higher = stronger binding of the SH3 domain to the peptide).
Method: (§1)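 GST-tagged SH3 domains from S. cerevisiae (Sc), A. gossypii (Ag), C. albicans (Ca) and S. pombe (Sp) were incubated at 10 ug/ml overnight at 4 C on cellulose SPOT membranes carrying 292 synthetic 15-mer peptides mined from the S. cerevisiae proteome (cysteines replaced by serines). Binding was detected with anti-GST antibody, HRP secondary and chemiluminescence, quantified with Genespotter, and reported as normalized spot intensities averaged over biological replicates.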
For B1, the “SPOT peptide array binding signal intensity” value was 18.

What follows are binders tested against AgBbc1 in the same assay as above.
Method: as §1
In the case of B1, the “SPOT peptide array binding signal intensity” value is reported as 814.

What follows are binders tested against AgBem1-D1 in the same assay as above.
Method: as §1
In the case of B1, the “SPOT peptide array binding signal intensity” value is reported as 201.

What follows are binders tested against AgBzz1-D1 in the same assay as above.
Method: as §1
For B1, the “SPOT peptide array binding signal intensity” value was 156.

What follows are binders tested against AgBzz1-D2 in the same assay as above.
Method: as §1
For B1, the “SPOT peptide array binding signal intensity” value was 14.5.

What follows are binders tested against AgCyk3 in the same assay as above.
Method: as §1
In the case of B1, the “SPOT peptide array binding signal intensity” value is reported as 14.

What follows are binders tested against AgFus1 in the same assay as above.
Method: as §1
In the case of B1, the “SPOT peptide array binding signal intensity” value is reported as 63.

The binders below were run against AgHof1 in the same assay as above.
Method: as §1
In the case of B1, the “SPOT peptide array binding signal intensity” value is reported as 61.8.

These binders were tested against AgHse1 in the same assay as above.
Method: as §1
With B1 the “SPOT peptide array binding signal intensity” value was 144.

The binders below were run against AgLsb1 in the same assay as above.
Method: as §1
B1 was tested, and the “SPOT peptide array binding signal intensity” value was 303.

These binders were tested against AgLsb4 in the same assay as above.
Method: as §1
With B1 the “SPOT peptide array binding signal intensity” value was 1760.

What follows are binders tested against AgMyo5 in the same assay as above.
Method: as §1
With B1 the “SPOT peptide array binding signal intensity” value was 41.2.

What follows are binders tested against AgNbp2 in the same assay as above.
Method: as §1
In the case of B1, the “SPOT peptide array binding signal intensity” value is reported as 3100.

These binders were tested against AgRvs167 in the same assay as above.
Method: as §1
With B1 the “SPOT peptide array binding signal intensity” value was 1050.

The binders below were run against AgSho1 in the same assay as above.
Method: as §1
B1 was tested, and the “SPOT peptide array binding signal intensity” value was 136.

These binders were tested against AgSla1-D1-D2 in the same assay as above.
Method: as §1
With B1 the “SPOT peptide array binding signal intensity” value was 1.

Each binder was assayed against AgSla1-D3 in the same assay as above.
Method: as §1
With B1 the “SPOT peptide array binding signal intensity” value was 108.

These binders were tested against CaAbp1-D1 in the same assay as above.
Method: as §1
For B1, the “SPOT peptide array binding signal intensity” value was 364.

Each binder was assayed against CaAbp1-D2 in the same assay as above.
Method: as §1
With B1 the “SPOT peptide array binding signal intensity” value was 60.5.

Each binder was assayed against CaBbc1 in the same assay as above.
Method: as §1
B1 was tested, and the “SPOT peptide array binding signal intensity” value was 553.

These binders were tested against CaBem1-D1 in the same assay as above.
Method: as §1
B1 was tested, and the “SPOT peptide array binding signal intensity” value was 166.

The binders below were run against CaBzz1-D1 in the same assay as above.
Method: as §1
In the case of B1, the “SPOT peptide array binding signal intensity” value is reported as 3990.

These binders were tested against CaBzz1-D2 in the same assay as above.
Method: as §1
In the case of B1, the “SPOT peptide array binding signal intensity” value is reported as 1260.

These binders were tested against CaCyk3 in the same assay as above.
Method: as §1
With B1 the “SPOT peptide array binding signal intensity” value was 387.

The binders below were run against CaFus1 in the same assay as above.
Method: as §1
For B1, the “SPOT peptide array binding signal intensity” value was 548.

These binders were tested against CaHof1 in the same assay as above.
Method: as §1
With B1 the “SPOT peptide array binding signal intensity” value was 40.

What follows are binders tested against CaHse1 in the same assay as above.
Method: as §1
For B1, the “SPOT peptide array binding signal intensity” value was 405.

What follows are binders tested against CaLsb1 in the same assay as above.
Method: as §1
In the case of B1, the “SPOT peptide array binding signal intensity” value is reported as 1.

Each binder was assayed against CaLsb4 in the same assay as above.
Method: as §1
With B1 the “SPOT peptide array binding signal intensity” value was 2480.

Each binder was assayed against CaMyo5 in the same assay as above.
Method: as §1
For B1, the “SPOT peptide array binding signal intensity” value was 54.

The binders below were run against CaNbp2 in the same assay as above.
Method: as §1
In the case of B1, the “SPOT peptide array binding signal intensity” value is reported as 1490.

Each binder was assayed against CaRvs167 in the same assay as above.
Method: as §1
For B1, the “SPOT peptide array binding signal intensity” value was 1460.

These binders were tested against CaRvs167-3 in the same assay as above.
Method: as §1
In the case of B1, the “SPOT peptide array binding signal intensity” value is reported as 0.75.

The binders below were run against CaSho1 in the same assay as above.
Method: as §1
B1 was tested, and the “SPOT peptide array binding signal intensity” value was 650.

Each binder was assayed against CaSla1-D1-D2 in the same assay as above.
Method: as §1
B1 was tested, and the “SPOT peptide array binding signal intensity” value was 1590.

Each binder was assayed against CaSla1-D3 in the same assay as above.
Method: as §1
For B1, the “SPOT peptide array binding signal intensity” value was 928.

What follows are binders tested against ScAbp1 in the same assay as above.
Method: as §1
In the case of B1, the “SPOT peptide array binding signal intensity” value is reported as 21.

The binders below were run against ScBbc1 in the same assay as above.
Method: as §1
With B1 the “SPOT peptide array binding signal intensity” value was 64.8.

Each binder was assayed against ScBem1-D1 in the same assay as above.
Method: as §1
With B1 the “SPOT peptide array binding signal intensity” value was ≤ 0.

These binders were tested against ScBzz1-D1 in the same assay as above.
Method: as §1
With B1 the “SPOT peptide array binding signal intensity” value was 177.

These binders were tested against ScBzz1-D2 in the same assay as above.
Method: as §1
With B1 the “SPOT peptide array binding signal intensity” value was 14.5.

What follows are binders tested against ScCyk3 in the same assay as above.
Method: as §1
B1 was tested, and the “SPOT peptide array binding signal intensity” value was 8.5.

What follows are binders tested against ScFus1 in the same assay as above.
Method: as §1
B1 was tested, and the “SPOT peptide array binding signal intensity” value was 180.

Each binder was assayed against ScHof1 in the same assay as above.
Method: as §1
In the case of B1, the “SPOT peptide array binding signal intensity” value is reported as 46.2.

What follows are binders tested against ScHse1 in the same assay as above.
Method: as §1
B1 was tested, and the “SPOT peptide array binding signal intensity” value was 63.

These binders were tested against ScLsb1 in the same assay as above.
Method: as §1
For B1, the “SPOT peptide array binding signal intensity” value was 180.

What follows are binders tested against ScLsb2 in the same assay as above.
Method: as §1
In the case of B1, the “SPOT peptide array binding signal intensity” value is reported as 434.

Each binder was assayed against ScLsb3 in the same assay as above.
Method: as §1
For B1, the “SPOT peptide array binding signal intensity” value was 4080.

The binders below were run against ScLsb4 in the same assay as above.
Method: as §1
With B1 the “SPOT peptide array binding signal intensity” value was 3130.

Each binder was assayed against ScMyo3 in the same assay as above.
Method: as §1
For B1, the “SPOT peptide array binding signal intensity” value was 569.

What follows are binders tested against ScMyo5 in the same assay as above.
Method: as §1
In the case of B1, the “SPOT peptide array binding signal intensity” value is reported as 239.

Each binder was assayed against ScNbp2 in the same assay as above.
Method: as §1
In the case of B1, the “SPOT peptide array binding signal intensity” value is reported as 4580.

What follows are binders tested against ScPex13 in the same assay as above.
Method: as §1
B1 was tested, and the “SPOT peptide array binding signal intensity” value was 1500.

These binders were tested against ScRvs167 in the same assay as above.
Method: as §1
B1 was tested, and the “SPOT peptide array binding signal intensity” value was 3300.

What follows are binders tested against ScSho1 in the same assay as above.
Method: as §1
For B1, the “SPOT peptide array binding signal intensity” value was 616.

Each binder was assayed against ScSla1-D1-D2 in the same assay as above.
Method: as §1
B1 was tested, and the “SPOT peptide array binding signal intensity” value was 1870.

These binders were tested against ScSla1-D3 in the same assay as above.
Method: as §1
In the case of B1, the “SPOT peptide array binding signal intensity” value is reported as 222.

These binders were tested against SpAbp1-D1 in the same assay as above.
Method: as §1
In the case of B1, the “SPOT peptide array binding signal intensity” value is reported as 95.5.

Each binder was assayed against SpBbc1 in the same assay as above.
Method: as §1
In the case of B1, the “SPOT peptide array binding signal intensity” value is reported as 40.5.

What follows are binders tested against SpBzz1-D1 in the same assay as above.
Method: as §1
In the case of B1, the “SPOT peptide array binding signal intensity” value is reported as 1370.

The binders below were run against SpBzz1-D2 in the same assay as above.
Method: as §1
With B1 the “SPOT peptide array binding signal intensity” value was 88.

These binders were tested against SpCyk3 in the same assay as above.
Method: as §1
With B1 the “SPOT peptide array binding signal intensity” value was 112.

Each binder was assayed against SpHof1 in the same assay as above.
Method: as §1
In the case of B1, the “SPOT peptide array binding signal intensity” value is reported as 111.

Each binder was assayed against SpHof1-2 in the same assay as above.
Method: as §1
In the case of B1, the “SPOT peptide array binding signal intensity” value is reported as 110.

These binders were tested against SpHof1-3 in the same assay as above.
Method: as §1
With B1 the “SPOT peptide array binding signal intensity” value was 966.

Each binder was assayed against SpHse1 in the same assay as above.
Method: as §1
B1 was tested, and the “SPOT peptide array binding signal intensity” value was 147.

These binders were tested against SpLsb1 in the same assay as above.
Method: as §1
In the case of B1, the “SPOT peptide array binding signal intensity” value is reported as 161.

Each binder was assayed against SpLsb4 in the same assay as above.
Method: as §1
In the case of B1, the “SPOT peptide array binding signal intensity” value is reported as 4570.

What follows are binders tested against SpMyo1 in the same assay as above.
Method: as §1
For B1, the “SPOT peptide array binding signal intensity” value was 333.

Each binder was assayed against SpNbp2 in the same assay as above.
Method: as §1
For B1, the “SPOT peptide array binding signal intensity” value was 191.

Each binder was assayed against SpPex13 in the same assay as above.
Method: as §1
In the case of B1, the “SPOT peptide array binding signal intensity” value is reported as 150.

Each binder was assayed against SpRvs167 in the same assay as above.
Method: as §1
In the case of B1, the “SPOT peptide array binding signal intensity” value is reported as 2150.

What follows are binders tested against SpSla1-D1-D2 in the same assay as above.
Method: as §1
In the case of B1, the “SPOT peptide array binding signal intensity” value is reported as 86.

Each binder was assayed against SpSla1-D3 in the same assay as above.
Method: as §1
With B1 the “SPOT peptide array binding signal intensity” value was 33.5.
